Compound activity as filed in PubChem BioAssay.
Most compounds without a hit are left out; they make up all but 1.3% or so of the library.
AGP1-GFP MLPCN = modulators of AGP1-GFP expression in yeast TOR pathway, primary screen, cell-based, multiplex flow cytometry, S. cerevisiae, MLPCN library; 3 h; GFP as percent of DMSO wells; GFP response vs DMSO, % at 10 µM; hit rate 0.02% among 320,000; AID 2066, 2009;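 active = GFP response relative to DMSO above a set limit, near screen average plus 3 SD, cut at about 150% in these data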;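 note: median GFP channel fluorescence of the gated AGP1 strain per well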
CIT2 TOR yeast = modulators of CIT2-GFP expression in yeast, primary screen, S. cerevisiae, GFP fusion, multiplex flow cytometry, MLPCN library | S. cerevisiae CIT2-GFP strain, 3 h; 100 means same as DMSO wells | GFP response vs DMSO, % at 10 µM | hit rate 0.065% among 320,000;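 active = GFP response relative to DMSO above a set limit, near the screen mean plus 3 SD, cut at about 150% in these data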;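 note: ratio of well median GFP fluorescence to mean of DMSO wells on the plate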
MEP2-GFP yeast = modulators of MEP2-GFP levels in yeast, primary screen, S. cerevisiae, multiplex flow cytometry, MLPCN library; S. cerevisiae MEP2-GFP strain, 3 h; 100% = DMSO control level; GFP response vs DMSO, % at 10 µM; hit rate 0.51% among 330,000; AID 2016, 2009;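 active = GFP response versus DMSO above a set limit, roughly screen mean plus 3 SD, cut at about 180% in these data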;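 note: median GFP fluorescence of the barcode-gated MEP2-GFP cells per well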
RPL19A-GFP yeast = RPL19A-GFP expression modulators in yeast, primary screen, cell-based, S. cerevisiae, multiplex flow cytometry, MLPCN; S. cerevisiae RPL19A-GFP strain, 3 h; hits give low values; percent response vs DMSO, % at 10 µM; hit rate 0.3% among 330,000;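 active = percent response vs DMSO below 50%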;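 note: median channel GFP fluorescence of the barcoded RPL19A-GFP strain; ratio of sample median GFP to plate DMSO average so 100% = DMSO; lower means less RPL19A-GFP as with rapamycin TOR inhibition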
Efflux pump inh = inhibitors of Candida efflux pumps in yeast, primary screen, S. cerevisiae, Nile Red, multiplex. S. cerevisiae Candida pump triplex. inhibition, % at 10 µM. hit rate 0.44% among 330,000;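 active = plate passing quality check with inhibition over a set limit, or well fluorescence over plate mean plus 4 SD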;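 note: Nile Red retained in pooled yeast measured as flow cytometry median fluorescence; 0% = buffer negative control and 100% = Enniatin B positive control; higher means more Nile Red kept so more efflux inhibition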
LAP4 TOR yeast = modulators of LAP4-GFP expression in yeast, primary screen, S. cerevisiae, multiplex flow cytometry, MLPCN library | 3 h; median GFP as percent of DMSO wells | hit rate 0.34% among 320,000 | GFP response vs DMSO, % at 10 µM;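 active = GFP response vs DMSO above a set limit, about the screen mean plus 3 SD, cut at about 150% in these data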
Yeast cmpd fluor = compound fluorescence in yeast efflux pump counter-screen | shares compounds with Efflux pump inh | S. cerevisiae AD/pABC3, flow cytometry | fluorescence ratio to DMSO, % at 10 µM | hit rate 4% among 1,700 | AID 588517;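 active = fluorescence ratio to DMSO above its plate's cutoff, the plate mean ratio plus 5 SD, cut at about 210% in these data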;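 note: unstained yeast with no Nile Red so the signal is compound autofluorescence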
CaMdr1 efflux inh = inhibitors of Candida albicans Mdr1 efflux, confirmation, flow cytometry, singleplex, Cherry Pick1 set; shares compounds with Efflux pump inh; S. cerevisiae AD/CaMDR1, Nile Red efflux; inhibition, % at 10 µM; hit rate 1% among 1,700; AID 588518, 2011; in the data active = inhibition above about 26%;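 note: 0% = DMSO vehicle and 100% = reference inhibitor; higher means more Nile Red retained so more efflux inhibition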
CaCdr2 efflux inh = inhibitors of Candida albicans Cdr2 efflux pump, confirmation, S. cerevisiae AD/CaCDR2, flow cytometry, cherry pick 1, singleplex | shares compounds with Efflux pump inh | hit rate 4% among 1,700 | AID 588520, 2011 | Nile Red retention | Nile Red retention ratio vs DMSO, % at 10 µM; in the data active = Nile Red retention ratio vs DMSO above about 190%;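 note: higher ratio means more blocking of Cdr2 efflux of the dye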
CaCdr1 efflux inh = inhibitors of Candida albicans Cdr1 efflux pump, confirmation, S. cerevisiae AD/CaCDR1, flow cytometry, cherry pick 1, singleplex | shares compounds with Efflux pump inh | Nile Red efflux | inhibition, % at 10 µM | hit rate 1% among 1,700 | AID 588522, 2011;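 active = inhibition above the screen-wide mean plus twice its standard deviation, cut at about 32% in these data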
* hit, by the source's call.

How did O=C(Nc1ccccc1-c1nnc(SCc2ccccc2)o1)c1ccccc1 do in these assays?
AGP1-GFP MLPCN: 100.1; CIT2 TOR yeast: 103.7; MEP2-GFP yeast: 98.1; RPL19A-GFP yeast: 95.6; Efflux pump inh: 0.1; LAP4 TOR yeast: 96.0

What do the screens show for `CC(C)Sc1cc(N2CCCC2)nc(-c2ccccc2Cl)n1`?
AGP1-GFP MLPCN: 93.2; CIT2 TOR yeast: 92.8; MEP2-GFP yeast: 100.2; RPL19A-GFP yeast: 87.5; Efflux pump inh: 0.4; LAP4 TOR yeast: 91.7; Yeast cmpd fluor: 160.8; CaMdr1 efflux inh: 0.3; CaCdr2 efflux inh: 105.1; CaCdr1 efflux inh: -0.1

How did CCOC(=O)c1c(NC(=O)c2ccncc2)sc(C)c1C do in these assays?
AGP1-GFP MLPCN: 96.2; CIT2 TOR yeast: 95.9; MEP2-GFP yeast: 100.1; RPL19A-GFP yeast: 95.7; Efflux pump inh: 0.0; LAP4 TOR yeast: 88.5

What do the screens show for `Cc1cc(-c2cc(C(=O)NC3CCCC3)on2)nc(NCC2CC2)n1`?
AGP1-GFP MLPCN: 81.9; CIT2 TOR yeast: 98.5; MEP2-GFP yeast: 93.0; RPL19A-GFP yeast: 96.9; Efflux pump inh: -0.3; LAP4 TOR yeast: 124.6

Results for COc1ccc2c(C(F)(F)F)cc(=O)oc2c1C ?
AGP1-GFP MLPCN: 96.4; CIT2 TOR yeast: 97.5; MEP2-GFP yeast: 106.8; RPL19A-GFP yeast: 95.1; Efflux pump inh: 0.0; LAP4 TOR yeast: 94.4

Results for C=CCNC(=O)C(=O)Nc1cc2c3c(c1)CCC(=O)N3CCC2 ?
AGP1-GFP MLPCN: 102.3; CIT2 TOR yeast: 106.3; MEP2-GFP yeast: 104.9; RPL19A-GFP yeast: 101.7; Efflux pump inh: -0.1; LAP4 TOR yeast: 99.5

Results for O=C(CSc1nnc(Cc2cccs2)n1Cc1ccco1)Nc1ccc(Br)cc1 ?
CIT2 TOR yeast: 89.6; MEP2-GFP yeast: 86.5; RPL19A-GFP yeast: 86.7; Efflux pump inh: -0.2; LAP4 TOR yeast: 88.3; Yeast cmpd fluor: 76.0; CaMdr1 efflux inh: -0.1; CaCdr2 efflux inh: 99.3; CaCdr1 efflux inh: 0.0

Results for O=C(COC(=O)/C=C/c1ccccc1Cl)NC(=O)NCc1ccccc1 ?
AGP1-GFP MLPCN: 99.9; CIT2 TOR yeast: 99.9; MEP2-GFP yeast: 103.8; RPL19A-GFP yeast: 100.6; Efflux pump inh: -0.4; LAP4 TOR yeast: 97.4

Results for CC(C)c1ccc(/C=c2\sc3nc(-c4ccncc4)nn3c2=O)cc1 ?
AGP1-GFP MLPCN: 93.6; CIT2 TOR yeast: 95.0; MEP2-GFP yeast: 96.5; RPL19A-GFP yeast: 94.8; Efflux pump inh: -0.1; LAP4 TOR yeast: 96.8; Yeast cmpd fluor: 104.7; CaMdr1 efflux inh: 0.1; CaCdr2 efflux inh: 108.1; CaCdr1 efflux inh: 0.1

How did COc1ccc(-n2cc(-c3ccccc3)c3c(NN4CCOCC4)ncnc32)cc1 do in these assays?
AGP1-GFP MLPCN: 104.3; CIT2 TOR yeast: 90.2; MEP2-GFP yeast: 104.4; RPL19A-GFP yeast: 98.3; Efflux pump inh: 2.5*; LAP4 TOR yeast: 118.3; Yeast cmpd fluor: 109.0; CaMdr1 efflux inh: 0.1; CaCdr2 efflux inh: 106.3; CaCdr1 efflux inh: 0.2
